Compound activity (PubChem BioAssay)
3CLpro inhibitor: SARS-CoV 3CLpro protease inhibition. recombinant SARS-CoV 3CLpro, quenched FRET peptide cleavage. inhibition, % at 6 µM. 0.14% of 290,000 active. AID 1706; in the data active means inhibition above about 12%
Mtb BioA inh: inhibitors of Mycobacterium tuberculosis BioA enzyme; purified M. tuberculosis BioA enzyme, plate reader; inhibition, % at 9.99 µM; 0.096% of 360,000 active; AID 602481; in the data active means inhibition above about 40%
GDH-TPI counter-1: inhibits GDH-TPI coupling enzymes, artifact for Mtb FBA screen. AID 588335. GDH-TPI coupled enzyme counterscreen, NADH absorbance. inhibition, % at 4.8 µM. 1.2% of 360,000 active; in the data active means inhibition above about 30%;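 further: 0% = DMSO wells and 100% = wells lacking the enzyme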
FadD28 FP inh: M. tuberculosis FadD28 bisubstrate binding inhibition. FadD28 bisubstrate probe binding, fluorescence polarization. inhibition, % at 12.5 µM. 0.22% of 360,000 active; in the data active means inhibition above about 8.5%, passing the limit was not always enough
Mtb FBA inh: Mtb fructose-bisphosphate aldolase inhibition; purified M. tuberculosis FBA, fluorescence read-out; inhibition, % at 1 µM; 2.3% of 360,000 active; AID 588726;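 further: 0% = vehicle and 100% = reference inhibitor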
Target sequence (P9WQA3 whole entry, looked up): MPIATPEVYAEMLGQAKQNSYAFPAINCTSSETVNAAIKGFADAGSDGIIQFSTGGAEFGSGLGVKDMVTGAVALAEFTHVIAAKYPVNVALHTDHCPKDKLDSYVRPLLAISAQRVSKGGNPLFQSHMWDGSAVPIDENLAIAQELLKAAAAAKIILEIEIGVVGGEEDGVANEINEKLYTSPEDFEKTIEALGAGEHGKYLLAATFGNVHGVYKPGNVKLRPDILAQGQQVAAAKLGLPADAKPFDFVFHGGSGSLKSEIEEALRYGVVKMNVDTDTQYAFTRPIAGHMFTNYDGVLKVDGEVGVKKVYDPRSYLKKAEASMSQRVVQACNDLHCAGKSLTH
Mtb FBA confirm: confirmation of M. tuberculosis fructose-bisphosphate aldolase inhibitors. purified M. tuberculosis FBA, fluorescence read-out. 78% of 5,600 active. shares compounds with Mtb FBA inh. inhibition, % at 1 µM;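 further: 0% = vehicle wells and 100% = reference inhibitor wells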
GDH-TPI counter-2: counter-screen for M. tuberculosis FBA inhibitors: GDH-TPI coupled enzyme inhibition. shares compounds with Mtb FBA inh. GDH-TPI coupled enzyme counterscreen, fluorescence. inhibition, % at 1 µM. 81% of 5,600 active. AID 652141; in the data active means inhibition above about 10%
GDH-TPI dose: counter-screen for M. tuberculosis FBA inhibitors: GDH-TPI dose response; AID 652145; 79% of 170 active; GDH-TPI coupled enzyme assay, fluorescence, artifact counterscreen; IC50, µM; shares compounds with Mtb FBA inh; call rule not given here
Numbers without * were called inactive; nt = no result given; + = active, no number. An excerpt weighted towards active compounds, which were near 3.1% of everything screened. Unless noted, no stated cut-off is given here; in the data, active means inhibition above about 27%; inactive means the rest.

SMILES	3CLpro inhibitor	Mtb BioA inh	GDH-TPI counter-1	FadD28 FP inh	Mtb FBA inh	Mtb FBA confirm	GDH-TPI counter-2	others
O=C(C[C@H]1CC[C@H](NS(=O)(=O)c2ccccc2F)[C@H](CO)O1)NCCCN1CCOCC1	nt	-2	nt	nt	nt	nt	nt
COCCCNC(=O)c1cc2c(=O)n3cccc(C)c3nc2s1	-2	10	19	0	65*	66*	47*
COC(=O)C12CCc3cc(OC)ccc3C1=CC(=O)C2 (configuration not stated)	nt	4	34*	0	95*	95*	94*
Cn1c(=O)c2nc(-c3ccccc3)oc2c2ccccc21	0	nt	9	-3	99*	91*	60*
CCOC(=O)CN1C(=O)S/C(=C\c2ccc(-c3cccc(C(=O)O)c3C)o2)C1=O	nt	0	0	-3	-2	nt	nt
NC(=O)COc1c(-c2ccc(Br)o2)oc2ccccc2c1=O	4	-2	35*	0	105*	154*	113*
CC(=O)Nc1ccc2c(c1)C(=O)N(C)[C@H]1CC[C@H](CC(=O)Nc3ccc(C)cc3)O[C@@H]1CO2	nt	5	nt	nt	nt	nt	nt
CCCN1CCN(CCCNC(=O)c2cc3c(=O)[nH]c4ccccc4c3s2)CC1	-1	-1	5	-2	47*	91*	76*
COc1ccc2[nH]c3c(c(=O)c2c1)CCCC3	nt	1	nt	-3	30*	+	153*
Cc1ccc(C(=O)N(CC(=O)NC2CCCCC2)c2ccccc2F)s1	-1	0	-3	0	3	nt	nt
Cc1ccc2nc(-c3ccccc3O)c(Nc3ccc4c(c3)OCCO4)n2c1	-2	nt	0	-2	1	nt	nt
Cc1ccc(S(=O)(=O)N(C)C[C@H]2Oc3ccc(NS(C)(=O)=O)cc3C(=O)N([C@H](C)CO)C[C@H]2C)cc1	nt	3	nt	nt	nt	nt	nt
Cc1ccc(Oc2coc3cc(O)ccc3c2=O)cc1	-4	1	17	nt	40*	53*	57*
COc1ccccc1NC(=O)NNC(=O)c1ccc2ccccc2c1O	3	-1	6	-1	32*	143*	113*
CCCNC(=O)[C@H]1[C@H](CO)[C@H]2Cn3c(cccc3=O)[C@H]2N1CCC(F)(F)F	nt	-3	nt	nt	nt	nt	nt
O=c1c2ccccc2nc2ccccn12	-3	nt	1	-1	109*	163*	151*
Cc1cc(-c2ccc(Cl)cc2)n2nc(N)nc2n1	-2	7	14	-1	59*	17	7	GDH-TPI dose=2.6*
c1cc(-c2cnc3cccnn23)c2cccnc2c1	nt	1	16	-3	38*	127*	115*
C[C@H]1CN([C@@H](C)CO)C(=O)c2cc(-c3ccccc3)cnc2O[C@@H]1CN(C)C(=O)c1ccccn1	nt	0	nt	nt	nt	nt	nt
Cc1cccc(Cc2c(C)nc3c(C(=O)NCc4ccco4)cnn3c2C)c1	-1	19	5	0	31*	194*	148*
C[C@H](CO)N1C[C@H](C)[C@H](CN(C)S(=O)(=O)c2cn(C)cn2)Oc2ccc(NS(=O)(=O)c3ccc(F)cc3)cc2CC1=O	nt	0	nt	nt	nt	nt	nt
O=C(NCC[C@@H]1CC[C@@H](NC(=O)C2CC2)[C@H](CO)O1)Nc1ccc(Cl)cc1	nt	1	nt	nt	nt	nt	nt
CC(=O)Nc1cncc(-c2cccc(C(=O)NC3CC3)c2)n1	nt	9	11	-4	2	nt	nt
C[C@@H]1CN([C@H](C)CO)C(=O)c2cc(NC(=O)c3ccncc3)ccc2O[C@@H]1CN(C)Cc1ccccc1	nt	0	nt	nt	nt	nt	nt
Cc1nn(-c2ccccc2)c2nc(Cl)c(C(=O)O)cc12	0	nt	6	0	31*	+	+
SMILES	3CLpro inhibitor	Mtb BioA inh	GDH-TPI counter-1	FadD28 FP inh	Mtb FBA inh	Mtb FBA confirm	GDH-TPI counter-2	others
CCN1CCN(c2cc(C)c3cc(NC(=O)CCC(=O)Nc4ccc(OC)c(OC)c4)ccc3n2)CC1	-3	0	22	-2	18	nt	nt
O=C(Nc1nnc2n1CCS2)c1ccc(Br)o1	0	0	-8	1	105*	127*	76*
COc1ccc(NC(=O)Nc2ccc3c(c2)[C@@H]2C[C@@H](CC(=O)NCC(F)(F)F)O[C@@H](CO)[C@@H]2O3)cc1	nt	0	nt	nt	nt	nt	nt
COc1ccc(/C=C(\C#N)C(=O)N=CN(C)C)cc1	-3	nt	10	0	-1	nt	nt
O=C(C[C@@H]1CC[C@H]2[C@@H](COC[C@H](O)CN2C(=O)Nc2cccc(F)c2)O1)NCc1ccccc1Cl	nt	0	nt	nt	nt	nt	nt
O=C1CC2(CCN(C(=O)c3ccccc3[N+](=O)[O-])CC2)Oc2ccccc21	nt	-2	-5	-4	3	nt	nt
O=C(NN1C(=O)c2ccccc2NC1c1ccco1)c1ccc(Br)cc1 (configuration not stated)	-1	1	-2	-1	0	nt	nt
COC(=O)c1cc2ccc(OC)cc2c2cc(OC)c(OC)cc12	nt	-3	25	1	62*	-5	-6
COc1cccc(NC(=O)N2C[C@H](O)COC[C@@H]3O[C@H](CC(=O)N(C)C)CC[C@H]32)c1	nt	2	nt	nt	nt	nt	nt
COc1ccc(C2Nc3ccccc3C(=O)N2NC(C)=O)cc1OC (configuration not stated)	2	nt	-2	-5	36*	36*	26*
CCS(=O)(=O)N1N=C(c2ccc(NS(C)(=O)=O)cc2)CC1c1ccccc1 (configuration not stated)	0	1	19	-2	109*	12	1	GDH-TPI dose=0.98*
C[C@@H]1CCCCO[C@H](CN(C)C(=O)CCCN(C)C)[C@@H](C)CN([C@H](C)CO)C(=O)c2cc(NC(=O)Cc3ccccc3)ccc2O1	nt	3	nt	nt	nt	nt	nt
CCCNC(=O)[C@@H]1[C@@H](CO)[C@@H]2Cn3c(cccc3=O)[C@H]1N2C(=O)C1CCCC1	nt	-1	nt	nt	nt	nt	nt
Cc1cc2oc(=O)cc(CN3CCOCC3)c2cc1Cl	-3	0	-5	-4	-2	nt	nt
Nc1ccc(-c2cc(-c3ccc(N)cc3)nc(-c3ccccc3)n2)cc1	1	-5	18	-1	39*	54*	28*
O=C(O)c1cccc(N(CCO)CCO)c1	3	nt	1	0	39*	99*	75*
COCCn1c(/C=C/c2ccccc2)nc2ccccc21	-2	3	30	-4	53*	7	-3
COCCCn1cnc2oc3nc4ccccc4nc3c2c1=O	7	-1	9	-2	100*	86*	64*
C[C@H](CO)N1C[C@H](C)[C@@H](CN(C)Cc2ccc(C(=O)O)cc2)Oc2ccc(NC(=O)Nc3ccc(C(F)(F)F)cc3)cc2CC1=O	nt	6	nt	nt	nt	nt	nt
